# Experimental data published in PubChem BioAssay (NCI).
# About 83,000 compounds went through this panel and 20% of them were active in at least one assay; those are over-represented in the sample as a whole.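 Method: cells in 96-well plates; compound added at one concentration; 48 h incubation; percent growth measured; values under 10 scored active.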 Active and inactive are the calls of the source.
# Test system: SK-MEL-2 melanoma
# Assay: NCI-60 one-dose screen, 48 h (100 = growth as untreated, 0 = no growth, -100 = all killed)
# Conditions: 10 µM
row,SMILES,growth
1,O=C(/C=C/c1ccco1)c1nc2ccccc2n1Cc1ccc(Br)cc1,46.2% (inactive)
2,O=C(/C=C/c1ccco1)c1nc2ccccc2n1Cc1ccc(F)cc1,69.9% (inactive)
3,COc1cc2cc(C(=O)N3C[C@@H](CCl)c4c3cc(OC(=O)N3CCN(C)[C@@H]5CSSC[C@@H]53)c3ccccc43)[nH]c2c(OC)c1OC,-89% (active)
4,C#CC[Se]C(=O)c1ccc2n[se]nc2c1,104% (inactive)
5,O=C(/C=C/c1ccc(Cl)cc1Cl)c1nc2ccccc2n1Cc1ccc(F)cc1,94.7% (inactive)
6,O=C(/C=C/c1ccc(Cl)cc1)c1nc2ccccc2n1Cc1ccc(Br)cc1,83.3% (inactive)
7,CCOP(=O)(OCC)C(NC(C)=O)C(=O)SCCN (centres undefined),112% (inactive)
8,COc1cc2cc(C(=O)N3C[C@@H](CCl)c4c3cc(OC(=O)N3CCN(C)[C@@H]5CSSC[C@H]53)c3ccccc43)[nH]c2c(OC)c1OC,-91.8% (active)
9,COc1ccc2cc([C@H](C)C(=O)[Se]CCC#N)ccc2c1,-42.1% (active)
10,CC12OOC(C)(OO1)C2CCC(=O)OCCNc1ccnc2cc(Cl)ccc12 (centres undefined),107% (inactive)
11,CC(C)N=C([Se])NC(=O)c1cccs1,-57.7% (active)
12,Cc1ccc2[nH]c(=S)n(-c3ccc(F)cc3)c(=O)c2c1,105% (inactive)
13,CCOC(=O)C1=C(Nc2ccccc2)C(=O)OC12C(=O)Nc1ccccc12 (centres undefined),99.9% (inactive)
14,CC12CCC3(CCC(=O)NCCCNc4ccnc5cc(Cl)ccc45)[C@@](C)(OO[C@]3(C)O1)O2,23.3% (inactive)
15,CC[C@]12C=CCN3CC[C@@]4(c5ccc(OC)cc5N(C)[C@H]4[C@@](O)(C(=O)OC)[C@@H]1OC(=O)CCCC[P+](C1CCCCC1)(C1CCCCC1)C1CCCCC1)[C@@H]32,-88% (active)
16,CC(=O)Oc1ccccc1C(=O)[Se]C(=NC(C)C)NC(C)C,-79.4% (active)
17,COCCOCCOCCOc1ccc(-n2cc(CCCN(CCNc3ccnc4cc(Cl)ccc34)C(=O)CCC(=O)O[C@@H]3O[C@@H]4OC5(C)CC[C@H]6[C@H](C)CC[C@@H]([C@H]3C)[C@@]46OO5)nn2)cc1,47.9% (inactive)
18,C[C@H]1[C@@H](CC(=O)N[C@@H](Cc2coc3ccccc23)B(O)O)O[C@@H]2OC3(C)CC[C@H]4[C@H](C)CC[C@@H]1[C@@]24OO3,-53.6% (active)
19,COP(=O)(CC(F)(F)C(F)(F)F)OC,25.2% (inactive)
20,CC12OOC(C)(OO1)C2CCC(=O)NCCNc1ccnc2cc(Cl)ccc12 (centres undefined),105% (inactive)

row,SMILES,growth
1,CC[C@]12C=CCN3CC[C@@]4(c5ccc(OC)cc5N(C)[C@H]4[C@@](O)(C(=O)OC)[C@@H]1OC(=O)CCC[P+](c1ccc(C)cc1)(c1ccc(C)cc1)c1ccc(C)cc1)[C@@H]32,-85.4% (active)
2,CC(C)N=C([Se])NC(=O)c1ccccc1,-40% (active)
3,CC[C@]12C=CCN3CC[C@@]4(c5ccc(OC)cc5N(C)[C@H]4[C@@](O)(C(=O)OC)[C@@H]1OC(=O)CCC[P+](C1CCCCC1)(C1CCCCC1)C1CCCCC1)[C@@H]32,-84.9% (active)
4,CC1=C(COCCOC(=O)c2ccc(S(=O)(=O)F)cc2)C2=C(C)C3(CC3)[C@@](C)(O)C(=O)C2=C1,-99.4% (active)
5,CC[C@]12C=CCN3CC[C@@]4(c5ccc(OC)cc5N(C)[C@H]4[C@@](O)(C(=O)OC)[C@@H]1OC(=O)CCCC[P+](c1ccc(OC)cc1)(c1ccc(OC)cc1)c1ccc(OC)cc1)[C@@H]32,-91.4% (active)
6,CC1=C(CCC=NNC(N)=O)C2=C(C)C3(CC3)[C@@](C)(O)C(=O)C2=C1,-76.9% (active)
7,CC[C@@]12CC(C(=O)OC)=C3Nc4cc5c(cc4[C@@]34CCN(C[C@H]3O[C@H]31)[C@@H]24)[C@@H]1[C@H](O5)[C@@H](O)[C@@]2(CC)CC(C(=O)OC)=C3Nc4cc(OC)ccc4[C@@]34CCN1[C@@H]24,-12% (active)
8,CCOP(=O)(CC(F)(F)C(F)(F)F)OCC,29.5% (inactive)
9,CC1=C2C(=C[C@@](C)(COP(=O)(Oc3ccccc3)Oc3ccccc3)[C@@H]2O)C(=O)[C@@](C)(O)C12CC2,-83.9% (active)
10,CC(=O)Oc1ccccc1C(=O)NC([Se])=NC1CCCCC1,-43.7% (active)
11,C[C@H]1[C@H](OC(=O)CCC(=O)N(CCCc2cn(-c3ccc(CN4CCOCC4)cc3)nn2)CCNc2ccnc3cc(Cl)ccc23)O[C@@H]2OC3(C)CC[C@H]4[C@H](C)CC[C@@H]1[C@@]24OO3,44.2% (inactive)
12,O=C(/C=C/c1ccc(Cl)cc1)c1nc2ccccc2n1Cc1ccc(F)cc1,68.3% (inactive)
13,CC1=C(CCC=O)C2=C(C)C3(CC3)[C@@](C)(O)C(=O)C2=C1,-70.6% (active)
14,O=C(NC([Se])=NC1CCCCC1)c1ccc2c(c1)OCO2,99.6% (inactive)
15,C[C@H]1[C@H](OC(=O)CCC(=O)N(CCCc2cn(-c3ccc(C#N)cc3)nn2)CCNc2ccnc3cc(Cl)ccc23)O[C@@H]2OC3(C)CC[C@H]4[C@H](C)CC[C@@H]1[C@@]24OO3,31.4% (inactive)
16,C[C@H]1[C@@H](Oc2ccc(-c3cn(-c4ccnc5cc(Cl)ccc45)nn3)cc2)O[C@@H]2OC3(C)CC[C@H]4[C@H](C)CC[C@@H]1[C@@]24OO3,7.17% (active)
17,COc1ccc(/C=C/C(=O)c2nc3ccccc3n2Cc2ccc(Br)cc2)cc1,88.8% (inactive)
18,COC(=O)CCn1c(-c2ccc(-n3cc(-c4ccc(O[C@H]5O[C@@H]6OC7(C)CC[C@H]8[C@H](C)CC[C@@H]([C@H]5C)[C@@]68OO7)cc4)nn3)cc2)nc2ccccc21,-6.2% (active)
19,C[C@H]1[C@H](OC(=O)CCC(=O)N(CCCc2cn(-c3ccc([N+](=O)[O-])cc3)nn2)CCNc2ccnc3cc(Cl)ccc23)O[C@@H]2OC3(C)CC[C@H]4[C@H](C)CC[C@@H]1[C@@]24OO3,26.7% (inactive)
